Measured potencies and affinities stand elsewhere. Active and inactive are the calls of the source. No rule for the calls is given here.
These compounds were tested against UDP-galactopyranose mutase (Mycobacterium tuberculosis (strain ATCC 25618 / H37Rv)) (UniProt P9WIQ1) (assay: Mycobacterium tuberculosis UGM enzyme inhibition, dose response confirmation, purified biochemical assay (AID 540359)). Settings: plate reader activity; series mostly up to 50 µM; activity change, negative = inhibition: at the top concentration.
Chain of UDP-galactopyranose mutase (Mycobacterium tuberculosis (strain ATCC 25618 / H37Rv)) (P9WIQ1 whole entry, looked up): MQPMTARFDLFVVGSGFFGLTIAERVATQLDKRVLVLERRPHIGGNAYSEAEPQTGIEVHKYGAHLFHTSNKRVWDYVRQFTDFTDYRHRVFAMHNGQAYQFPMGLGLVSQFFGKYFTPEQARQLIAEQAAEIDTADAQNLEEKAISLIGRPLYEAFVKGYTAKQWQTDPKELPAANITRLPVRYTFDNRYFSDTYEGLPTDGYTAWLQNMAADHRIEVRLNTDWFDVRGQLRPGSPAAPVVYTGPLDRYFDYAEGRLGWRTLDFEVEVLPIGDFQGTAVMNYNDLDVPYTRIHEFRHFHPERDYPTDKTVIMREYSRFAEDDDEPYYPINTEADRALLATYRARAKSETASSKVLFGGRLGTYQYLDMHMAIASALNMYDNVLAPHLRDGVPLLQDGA

Row | Structure (SMILES) | activity change, negative = inhibition
1 | COc1ccc2[nH]c(C)c(CCN(Cc3cccs3)C(=S)Nc3ccccc3OC)c2c1 | -8.12% (inactive)
2 | Cc1ccc(-c2nc3sc(C#N)c(N)n3c(=O)c2C#N)cc1 | 12.5% (inactive)
3 | COc1cccc2c(=O)cn[nH]c12 | -12.8% (inactive)
4 | COc1cc(OC)cc(C(=O)Nc2cc(C)nn2-c2ccccc2)c1 | -2.8% (inactive)
5 | O=C(Cc1cccs1)Nc1cc(SCCO)cc([N+](=O)[O-])c1 | -2.71% (inactive)
6 | CC(N)=Nc1ccc([N+](=O)[O-])cc1 | -0.037% (inactive)
7 | O=C(O)c1ccccc1C(=O)OCCCCOC(=O)c1ccccc1C(=O)O | -7.41% (inactive)
8 | O=C(OCc1ccc(Br)cc1)c1cnc(Cl)c(Cl)c1 | -1.03% (inactive)
9 | CCN(CC)CCCNC(=O)c1cc(Sc2nnc(C)s2)nc2ccccc12 | -0.597% (inactive)
10 | Cc1c(C(=O)N2CCOCC2)sc(NC(=O)CCl)c1C#N | 0.121% (inactive)
11 | CCN(CC)S(=O)(=O)c1ccc2c(c1)c(=O)c(C(=O)NCc1ccco1)cn2C | 2.92% (inactive)

Source: PubChem BioAssay AID540359 (Broad Institute, 2011)
